Screening data (PubChem)
A selection: hits, their analogues and other compounds. The true share with any hit is near 6%.
D1 PAM – Potentiators of Human D1 Dopamine Receptor: qHTS; D(1A) dopamine receptor (Homo sapiens), P21728; HEK293 TREx D1 cells, calcium flux, dopamine EC20 potentiation; potentiation, % at 10 µM; 0.036% of 360,000 active; AID 504651, 2011; in the data active = potentiation above about 30%; note: 0% is about no effect
Target sequence (P21728 whole entry, looked up): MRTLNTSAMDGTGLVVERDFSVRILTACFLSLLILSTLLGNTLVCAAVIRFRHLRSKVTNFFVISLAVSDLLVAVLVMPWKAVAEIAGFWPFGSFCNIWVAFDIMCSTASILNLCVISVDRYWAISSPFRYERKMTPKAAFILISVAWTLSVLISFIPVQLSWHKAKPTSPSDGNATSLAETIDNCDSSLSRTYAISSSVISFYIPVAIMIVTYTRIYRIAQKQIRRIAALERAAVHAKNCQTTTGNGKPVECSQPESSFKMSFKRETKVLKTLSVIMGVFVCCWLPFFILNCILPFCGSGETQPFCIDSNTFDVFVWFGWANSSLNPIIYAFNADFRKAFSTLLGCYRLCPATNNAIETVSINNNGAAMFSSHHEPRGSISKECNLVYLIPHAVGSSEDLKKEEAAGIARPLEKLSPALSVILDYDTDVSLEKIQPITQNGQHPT
DRD3 antagonist – qHTS of D3 Dopamine Receptor Antagonist: qHTS. D3R cells, DiscoveRx beta-arrestin luminescence, antagonist mode; hits give low values. max response, negative = inhibition, %. 2.5% of 360,000 active. AID 652054, 2013; in the data active = max response below about -50%; inconclusive = no clear call, values can overlap the other calls; note: % is set by controls: 0 for no effect and ±100 for the full control effect
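Cells plated overnight at 1500 cells/well, then exposed to library compounds with dopamine controls for 90 minutes at 37 degrees C. DiscoveRx reagent added for 30–60 minutes at room temperature; luminescence read, quantitative HTS format.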
D3 ag – qHTS of D3 Dopamine Receptor Agonist: qHTS | AID 652048, 2013 | D(3) dopamine receptor (Homo sapiens), P35462 | D3R DiscoveRx beta-arrestin cells, luminescence, 90 min | 0.58% of 410,000 active | max activation, %; in the data active = max activation above about 30%; note: 0% is about no effect
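Agonist mode: compounds and dopamine controls were applied to plated cells for 90 min at 37 degrees C after an overnight attachment at 1500 cells/well. Luminescent read-out followed 30 - 60 minutes at room temperature with DiscoveRx detection reagent.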
D1 antag – Antagonist of Human D 1 Dopamine Receptor: qHTS | activity change, negative = inhibition, % at 10 µM | 3.2% of 360,000 active | HEK293 TREx D1 cells, calcium flux, dopamine EC80; hits give low values | AID 504652, 2011 | D(1A) dopamine receptor (Homo sapiens), P21728; in the data active = activity change below about -30%; note: % is set by controls: 0 for no effect and ±100 for the full control effect
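Tetracycline-induced HEK293 Trex D1 cells, force-coupled to calcium, dye-loaded; compounds added and read 180 s, then EC80 dopamine added and calcium flux tracked kinetically another 180 s.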
D1 ag – Allosteric Agonists of the Human D1 Dopamine Receptor: qHTS. 1% of 360,000 active. AID 504660, 2011. D(1A) dopamine receptor (Homo sapiens), P21728. activation, % at 2 µM. HEK293 T-REx D1 cells, calcium flux, agonist mode; in the data active = activation above about 30%; note: 0% is about no effect
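Tetracycline-induced HEK293 TREx D1 cells, force-coupled to calcium signalling, were dye-loaded with a no-wash calcium kit. Compound was pin-added after a 10 s baseline. Fluorescence was read kinetically at 1 cycle/s for 180 s, with calcium rises flagged as agonism.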
* hit, by the source's call; ? = inconclusive; . = no result given; ! = a repeat was not active.

SMILES | D1 PAM | DRD3 antagonist | D3 ag | D1 antag | D1 ag
O=C(NC1CCN(C(=O)NC2CCCCC2)CC1)c1ccco1 | -0.8 | 12.2 | -1.3 | 1.3 | 3.1
Cc1cccc(C(=O)Oc2c(Br)cc(Br)cc2/C=N/NC(=O)c2ccncc2)c1 | -2.9 | 7.3 | -8.3 | -0.2 | 5.0
O=C(Nc1ccccc1Cl)C1CCN(Cc2cnn(-c3ccccc3)c2-n2cccc2)CC1 | -8.7 | -79.8* | 2.8 | 2.6 | 7.9
CCN(CC)S(=O)(=O)c1ccc2c(c1)N(CC(=O)Nc1ccc(F)cc1F)C(=O)C1CCCN21 (centres undefined) | 1.1 | . | 2.1 | -32.1* | 2.9
O=C(c1nc2ccccn2c1CNCCCn1ncc2ccccc21)N1CCCC1 | 7.8 | -11.9 | -25.7 | -5.0 | 1.9
O=S(Cc1ccc(Cl)cc1)c1ccccc1 (centres undefined) | . | 5.6 | 66.2* | . | .
Cc1ccc(/C=C/C(=O)O)cc1S(=O)(=O)NCc1ccco1 | -2.9 | 10.4 | 41.0* | 3.4 | 1.5
CCOC(=O)CN(C(=O)CSc1nnc2c(n1)[nH]c1ccccc12)c1ccccc1 | 4.2 | -73.1* | 0.7 | -20.0 | 0.7
COc1ccc(F)cc1S(=O)(=O)N1CCCN(S(=O)(=O)c2cc(F)ccc2OC)CC1 | 0.2 | 4.9 | 2.0 | -30.4* | 8.6
COC(=O)C1Cc2c([nH]c3ccccc23)C2(CCN(Cc3ccccc3)CC2)N1 (centres undefined) | -3.7 | -93.2* | -22.7 | -39.1* | 58.4*
COc1ccc2[nH]c3c(c2c1)CCN1C(=O)N([C@@H](C)C(=O)NCCc2ccc(F)cc2)C(=O)[C@]31C | -6.5 | -1.6 | -23.4 | -85.2* | 1.0
O=C(/C=C/c1ccccc1[N+](=O)[O-])N1CCN(c2ccccc2F)CC1 | -13.2 | 3.3 | 2.5 | -67.9* | 0.6
CCn1c(=O)cc(OCC(=O)Nc2cc(OC)c(OC)c(OC)c2)c2ccccc21 | -0.9 | . | 2.7 | -3.3 | 4.5
O=C(CSc1nc(=O)n(CCN2CCOCC2)c2c1CCC2)Nc1ccc(Cl)c(Cl)c1 | -0.1 | . | -11.7 | . | -1.6
CCc1ccccc1NC(=O)C(=O)NCCc1sc(-c2cccc(C)c2)nc1C | -2.6 | . | 22.3 | 21.1 | 9.2
O=C(NC1CCCCC1)C1CCCN(S(=O)(=O)c2cccc3cccnc23)C1 (centres undefined) | -9.6 | -21.1 | -2.8 | -30.2* | 0.5
CSc1ccc(CCNc2ncnc3onc(-c4ccc(Cl)cc4)c23)cc1 | -5.5 | . | -5.3 | -18.0 | 15.2
CCOC(=O)c1ccc(NC(=O)CSc2ccc(-c3sc(C)nc3C)nn2)cc1 | -0.8 | . | 0.0 | -41.6* | 0.8
CN(Cc1ccccc1)C(=O)C1CCC(CNS(=O)(=O)c2ccc3c(c2)CCCC(=O)N3)CC1 (centres undefined) | 0.0 | . | -0.8 | -22.3 | 5.9
COc1ccnc(N=CNOCc2cccc(Cl)c2Cl)c1C#N | -5.3 | 0.0 | 1.3 | -58.3* | 0.4
CCOc1ccc(C2CC(=O)NC(NC(=O)c3cccc(Cl)c3)=N2)cc1 (centres undefined) | -0.1 | . | 8.3 | 9.8 | 2.4
Cc1cccc(C)c1Nc1c(-c2ccccc2Cl)nc2cnccn12 | 1.0 | . | -7.1 | -11.1 | -0.2
COc1ccccc1NC(=O)C1=C(C)Nc2nc(SCc3ccccc3)nn2C1c1ccccn1 (centres undefined) | 2.3 | . | -6.4 | 8.6 | -0.4
COc1ccc(/C=N/NC(=O)CCCOc2ccc(Cl)cc2Cl)cc1 | -6.3 | -21.0 | 3.0 | -31.9* | 3.3
O=C(C[n+]1ccc(C(=O)NCc2ccccc2)cc1)c1ccc(OC(F)F)cc1 | -1.7 | 0.9 | 7.2 | -3.6 | 2.7
SMILES | D1 PAM | DRD3 antagonist | D3 ag | D1 antag | D1 ag
NC(=NCCCCCCN=C(N)/N=C(\N)Nc1ccc(Cl)cc1)/N=C(\N)Nc1ccc(Cl)cc1 | -5.7 | -51.4*! | -60.4 | -81.6* | 7.5
Brc1ccc(OCc2ccccc2)c(CNCc2ccncc2)c1 | -9.4 | -62.0* | -40.5 | 1.8 | 2.0
Cc1ccc(N(C)C(=O)c2cc(S(=O)(=O)N3CCc4ccccc43)cn2C)cc1 | -16.8 | 4.3 | -1.0 | -29.0 | 2.3
O=C(NCCN1CCC(n2c(=O)[nH]c3ccccc32)CC1)c1cccc(F)c1 | . | -104.7* | -19.2 | . | .
COC(=O)C1(Cc2cc(-c3cccc(Br)c3)no2)CCN(C(=O)OC(C)(C)C)CC1 | -9.8 | -21.6 | 4.7 | -18.5 | 4.8
COc1ccc(OC)c(NC(=O)CCN2CCN(c3ccccc3F)CC2)c1 | -9.8 | 1.5 | 64.2* | -38.2* | 6.4
C=CCn1c(CCC(=O)O)ccc1-c1ccccc1 | -2.0 | -26.1 | -6.3 | -56.0* | 2.6
